Laboratory results from PubChem BioAssay (NCATS).
Records with an inconclusive call do not appear. Active and inactive are the calls of the source. Calls follow the shape of the dose curve; as a rule, active = well fitted curve in the direction sought with a large enough effect; inconclusive = small, poorly fitted or top-dose-only effect, or another doubt; inactive = no such curve, though single readings can be large; an effect the other way counts as inactive or inconclusive.

How the values were obtained:
[1] = Quantitative High-Throughput drug screen in 47 multiple myeloma cell lines against the NCATS MIPE library collection: H1112_PLB cell viability assay (AID 1918967; also: nearly all actives have a fitted effect of over 30% in size)
Outline: (§1)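 Relative luminescence from CellTiter-Glo served as the viability signal, referenced to DMSO-treated (100%) and cell-free medium (0%) controls. Treatment lasted 48 hours at 37C with 500 cells per well.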

[2] = Quantitative High-Throughput drug screen in 47 multiple myeloma cell lines against the NCATS MIPE library collection: Karpas25_ECACC cell viability assay (AID 1918968; also: nearly all actives have a fitted effect of over 35% in size)
Outline: as §1

[3] = Quantitative High-Throughput drug screen in 47 multiple myeloma cell lines against the NCATS MIPE library collection: KMS27_JCRB cell viability assay (AID 1918970); also: nearly all actives have a fitted effect of over 30% in size
Outline: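 CellTiter-Glo luminescence after 48 h drug exposure at 37 °C; 500 cells/well, 1536-well format, pin-tool compound addition; DMSO = 100%, media-only = 0% viability.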

[4] = Quantitative High-Throughput drug screen in 47 multiple myeloma cell lines against the NCATS MIPE library collection: KMS12PE_JCRB cell viability assay (AID 1918972); also: nearly all actives have a fitted effect of over 30% in size
Outline: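 Viability readout: CellTiter-Glo luminescence following 5 min room-temperature incubation with reagent. Prior exposure: 48 h, 37C, humidified 5% CO2, 500 cells per well.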

[5] = Quantitative High-Throughput drug screen in 47 multiple myeloma cell lines against the NCATS MIPE library collection: KMS26_JCRB cell viability assay (AID 1918975); also: nearly all actives have a fitted effect of over 45% in size
Outline: (§2)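 Myeloma cells (500 per well) were exposed to MIPE 4.0 compounds by pin transfer and incubated 48 hours at 37C, 5% CO2. Viability was read as ATP by CellTiter-Glo luminescence, normalised to DMSO (100%) and media-only (0%) wells.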

[6] = Quantitative High-Throughput drug screen in 47 multiple myeloma cell lines against the NCATS MIPE library collection: MOLP8_DSMZ cell viability assay (AID 1918977); also: nearly all actives have a fitted effect of over 45% in size
Outline: (§3)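 Cells were exposed to library compounds for 48 hours, after which ATP was measured by CellTiter-Glo. Signal was taken as median relative luminescence units.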

[7] = Quantitative High-Throughput drug screen in 47 multiple myeloma cell lines against the NCATS MIPE library collection: NCIH929_DSMZ cell viability assay (AID 1918978); also: nearly all actives have a fitted effect of over 35% in size
Outline: as §3

[8] = Quantitative High-Throughput drug screen in 47 multiple myeloma cell lines against the NCATS MIPE library collection: OCIMY1_PLB cell viability assay (AID 1918979); also: nearly all actives have a fitted effect of over 35% in size
Outline: as §3

[9] = Quantitative High-Throughput drug screen in 47 multiple myeloma cell lines against the NCATS MIPE library collection: MM1S_ATCC cell viability assay (AID 1918980); also: nearly all actives have a fitted effect of over 45% in size
Outline: as §3

[10] = Quantitative High-Throughput drug screen in 47 multiple myeloma cell lines against the NCATS MIPE library collection: MM1R_ATCC cell viability assay (AID 1918981); also: nearly all actives have a fitted effect of over 35% in size
Outline: as §3

[11] = Quantitative High-Throughput drug screen in 47 multiple myeloma cell lines against the NCATS MIPE library collection: LP1_DSMZ cell viability assay (AID 1918982); also: nearly all actives have a fitted effect of over 35% in size
Outline: as §3

[12] = Quantitative High-Throughput drug screen in 47 multiple myeloma cell lines against the NCATS MIPE library collection: KMS28PE_JCRB cell viability assay (AID 1918983); also: nearly all actives have a fitted effect of over 35% in size
Outline: as §3

[13] = Quantitative High-Throughput drug screen in 47 multiple myeloma cell lines against the NCATS MIPE library collection: KMS34_JCRB cell viability assay (AID 1918985); also: nearly all actives have a fitted effect of over 40% in size
Outline: as §3

[14] = Quantitative High-Throughput drug screen in 47 multiple myeloma cell lines against the NCATS MIPE library collection: KMS21BM_JCRB cell viability assay (AID 1918974); conditions: ATP luminescence, 48 h; viability: at 45.8 µM (top of the series)
Outline: as §1

[15] = Quantitative High-Throughput drug screen in 47 multiple myeloma cell lines against the NCATS MIPE library collection: MMM1_PLB cell viability assay (AID 1918976); also: nearly all actives have a fitted effect of over 35% in size
Outline: as §3

[16] = Quantitative High-Throughput drug screen in 47 multiple myeloma cell lines against the NCATS MIPE library collection: L363_DSMZ cell viability assay (AID 1918984); also: nearly all actives have a fitted effect of over 40% in size
Outline: as §3

[17] = Quantitative High-Throughput drug screen in 47 multiple myeloma cell lines against the NCATS MIPE library collection: KMS12BM_JCRB cell viability assay (AID 1918971); also: nearly all actives have a fitted effect of over 35% in size
Outline: as §2

[18] = Quantitative High-Throughput drug screen in 47 multiple myeloma cell lines against the NCATS MIPE library collection: OCIMY5_PLB cell viability assay (AID 1918988); also: nearly all actives have a fitted effect of over 65% in size
Outline: as §3

[19] = Quantitative High-Throughput drug screen in 47 multiple myeloma cell lines against the NCATS MIPE library collection: KMS20_JCRB cell viability assay (AID 1918973); also: nearly all actives have a fitted effect of over 45% in size
Outline: as §1

Measured: Potency
Potency is read from the fitted curve at half-maximal effect.

CCCCS(=N)(=O)CCC(N)C(=O)O (stereo not given)
not listed: [14] | [15] | [16] | [17] | [18] | [19]
inactive: all other assays above

Cc1nnc(NS(=O)(=O)c2ccc(N)cc2)s1
active: [2] 8.33 µM | [3] 1.05 µM | [4] 1.32 µM | [14] 0.418 µM | [9] 2.64 µM | [10] 18.7 µM | [12] 23.5 µM | [16] 1.18 µM | [13] 18.7 µM
inactive: [1] | [15] | [7] | [8]

Cn1c(=O)c2c(ncn2CC(O)CO)n(C)c1=O (stereo not given)
active: [16] 5.26 µM
not listed: [5] | [11] | [14] | [19]
inactive: all other assays above

O=c1cc(O)c(Cl)c[nH]1
inactive: [1] | [2] | [6] | [7] | [8] | [13]
active: [3] 1.66 µM | [4] 6.62 µM | [14] 0.743 µM | [9] 3.72 µM | [16] 2.35 µM

Cc1ccc(S(=O)(=O)N[C@@H](Cc2ccccc2)C(=O)CCl)cc1
active: [1] 16.6 µM | [2] 9.35 µM | [3] 13.2 µM | [4] 16.6 µM | [14] 14.8 µM | [5] 18.7 µM | [15] 20.9 µM | [6] 14.8 µM | [7] 10.5 µM | [8] 23.5 µM | [9] 11.8 µM | [10] 16.6 µM | [12] 20.9 µM | [13] 20.9 µM | [18] 7.43 µM

CC(C)(C#N)c1cc(Cn2cncn2)cc(C(C)(C)C#N)c1
active: [15] 1.32 µM
not listed: [6] | [11] | [14] | [16] | [17] | [19]
inactive: all other assays above

NC(=O)c1cccnc1
active: [3] 0.003 µM
not listed: [5] | [11] | [13] | [14] | [15] | [16] | [17]
inactive: all other assays above

CN(CCOc1ccc(CC2SC(=O)NC2=O)cc1)c1ccccn1 (stereo not given)
active: [15] 14.8 µM | [9] 16.6 µM | [18] 1.05 µM
not listed: [5] | [10] | [14] | [16] | [17]
inactive: all other assays above

COc1ccc2cc3[n+](cc2c1OC)CCc1cc2c(cc1-3)OCO2
active: [1] 14.8 µM | [2] 2.64 µM | [3] 16.6 µM | [17] 6.62 µM | [4] 16.6 µM | [14] 2.64 µM | [15] 6.62 µM | [6] 14.8 µM | [9] 14.8 µM | [10] 4.69 µM | [11] 4.69 µM | [12] 16.6 µM | [18] 14.8 µM

NS(=O)(=O)c1cc2c(cc1Cl)NC(C(Cl)Cl)NS2(=O)=O (stereo not given)
not listed: [5] | [9] | [15] | [17]
inactive: all other assays above

CC(N)C12CC3CC(CC(C3)C1)C2 (stereo not given)
not listed: [11] | [14] | [15] | [16] | [17] | [18] | [19]
inactive: all other assays above

CS(=O)(=O)c1ccc([C@@H](O)[C@@H](CO)NC(=O)C(Cl)Cl)cc1
active: [2] 16.6 µM | [4] 2.35 µM | [9] 7.43 µM
inactive: [1] | [3] | [17] | [8] | [12]

CCOC(=O)[C@H](CCc1ccccc1)N[C@H]1CCc2ccccc2N(CC(=O)O)C1=O
active: [1] 23.5 µM | [2] 20.9 µM | [3] 9.35 µM | [17] 29.6 µM | [4] 8.33 µM | [19] 5.9 µM | [14] 9.35 µM | [15] 18.7 µM | [6] 18.7 µM | [7] 26.4 µM | [8] 23.5 µM | [9] 8.33 µM | [10] 20.9 µM | [11] 20.9 µM | [12] 20.9 µM | [18] 23.5 µM

NNC(=O)c1ccncc1
not listed: [9] | [13] | [14] | [15] | [17] | [18] | [19]
inactive: all other assays above

O=C(O)c1cc(=O)[nH]c(=O)[nH]1
active: [12] 5.9 µM
inactive: [1] | [2] | [3] | [4] | [5] | [7] | [9] | [10] | [13]

COc1ccc(-c2ccc3cc(C(=O)O)ccc3c2)cc1C12CC3CC(CC(C3)C1)C2
active: [17] 2.35 µM | [15] 2.64 µM | [9] 5.26 µM | [10] 7.43 µM
not listed: [5] | [6] | [11] | [14] | [16] | [19]
inactive: all other assays above
